In PubChem BioAssay (NCATS):
Inconclusive results are not listed. Active and inactive are the calls of the source. Unless noted, how the calls were made is not given here.

How the values were obtained:
[1] = qHTS profiling of the MIPE4 collection as inhibitors of Plasmodium falciparum (3D7) proliferation (AID 743344);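 further: scaled between DMSO vehicle wells and 0.29 µM artemisinin as full inhibition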; details: P. falciparum 3D7 in erythrocytes, SYBR Green DNA fluorescence, 72 h; at 28.5 µM unless noted
In short: (§1)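 Erythrocytes infected with P. falciparum (0.3% parasitemia, 2.5% hematocrit) incubated with compounds 72 h at 37 C, 5% CO2. Lysis with saponin/Triton buffer containing SYBR Green I, overnight at room temperature in the dark; DNA fluorescence (485/535 nm) normalised to 0.29 uM artemisinin and DMSO.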

[2] = qHTS profiling of the MIPE4 collection as inhibitors of Plasmodium falciparum (DD2) proliferation (AID 743345); details: P. falciparum Dd2 in erythrocytes, SYBR Green DNA, 72 h; at 28.5 µM unless noted
In short: as §1

[3] = qHTS profiling of the MIPE4 collection as inhibitors of Plasmodium falciparum (DD2) proliferation (Rep 2) (AID 743346); details: P. falciparum Dd2 in erythrocytes, SYBR Green DNA, 72 h; at 28.5 µM unless noted
In short: as §1

[4] = qHTS profiling of the MIPE4 collection as inhibitors of Plasmodium falciparum (HB3) proliferation (AID 743347);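 further: plate controls were DMSO vehicle wells for no effect and artemisinin wells for full effect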; details: P. falciparum HB3 in erythrocytes, SYBR Green DNA, 72 h; at 28.5 µM unless noted
In short: as §1

[5] = High-throughput drug toxicity screening in the BPDCN cell line Gen2.2 (AID 1224824); details: Gen2.2 BPDCN cells; at 45.8 µM (top of the series) unless noted;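 further: cells exposed to compounds for 48 h before reading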
In short: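 CellTiter-Glo luminescence read after 48 h compound exposure at 37 C defines viability; percent activity set with DMSO as 100% and bortezomib (9.2 uM final) as 0%. 500 exponentially growing cells per well, RPMI plus 10% FBS.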

[6] = High-throughput drug toxicity screening in the BPDCN cell line Cal-1 (AID 1224825); details: Cal-1 BPDCN cell viability, qHTS; at 45.8 µM (top of the series) unless noted
In short: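 Cal-1 cells, 500 per well in phenol-red-free RPMI with 10% FBS, exposed to compounds for 48 hours at 37C, 5% CO2. Viability read by CellTiter-Glo luminescence; percent activity normalized to DMSO (100%) and 9.2 uM bortezomib final (0%).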

[7] = qHTS Screen of the MIPE 4.0 Collection Against Ewings Sarcoma (TC32) (AID 1259256; active means well fitted curve in the direction sought with a large enough effect; an effect the other way counts as inactive or inconclusive; further: nearly all actives have a fitted effect of over 45% in size; further: potency means the concentration at half of the fitted maximal effect)
In short: (§2)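 Dose series incubated 48 h with cells in RPMI plus 5% FBS, glutamine and penicillin/streptomycin; cell viability then quantified via CellTiter-Glo.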

[8] = qHTS assay to identify small molecule inhibitors of chordoma cells - UCH-1 (AID 1259355; active means well fitted curve in the direction sought with a large enough effect; an effect the other way counts as inactive or inconclusive; further: on the % scale 0 is the no-effect control and ±100 the full control effect; nearly all actives have a fitted effect of over 55% in size)
In short: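 Cells (800/well) were seeded and left overnight at 37 C, 5% CO2, then treated with drugs at 15 concentrations plus a combination mix of auranofin, camptothecin, doxorubicin, rubitecan and topotecan. Viability after 48hr was read by CellTiter-Glo luminescence.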

[9] = qHTS assay to identify small molecule inhibitors of chordoma cells - UCH-2 (AID 1259356; active means well fitted curve in the direction sought with a large enough effect; an effect the other way counts as inactive or inconclusive; further: on the % scale 0 is the no-effect control and ±100 the full control effect)
[10] = qHTS Screen of the MIPE 4.0 Collection Against Ewings Sarcoma (RDES) (AID 1259252; active means well fitted curve in the direction sought with a large enough effect; an effect the other way counts as inactive or inconclusive; further: nearly all actives have a fitted effect of over 35% in size; further: potency means the concentration at half of the fitted maximal effect)
In short: as §2

[11] = qHTS Screen of the MIPE 4.0 Collection Against Ewings Sarcoma (TC71) (AID 1259253; active means well fitted curve in the direction sought with a large enough effect; an effect the other way counts as inactive or inconclusive; further: nearly all actives have a fitted effect of over 40% in size; further: potency means the concentration at half of the fitted maximal effect)
In short: as §2

[12] = qHTS Screen of the MIPE 4.0 Collection Against Ewings Sarcoma (EW8) (AID 1259255; active means well fitted curve in the direction sought with a large enough effect; an effect the other way counts as inactive or inconclusive; further: nearly all actives have a fitted effect of over 35% in size; further: potency means the concentration at half of the fitted maximal effect;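 on viability: 100% = DMSO-treated cells and 0% = medium-only wells without cells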)
In short: as §2

[13] = qHTS assay for measurement of the activity of small molecule inhibitors on Zika virus induced Caspase-3 activity in human astrocytoma cells (AID 1224859; active means well fitted curve in the direction sought with a large enough effect; an effect the other way counts as inactive or inconclusive;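 further: plate controls were ZIKV-infected untreated cells for no effect and uninfected cells for full effect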)
In short: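 In SNB-19 cells plated at 250 cells/well and grown 16-20 h, compounds were applied 1 h before ZIKV (2 FFU/cell). Six hours later caspase-3/7 luminescence was recorded.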

[14] = Identifying Small Molecule Inhibitors of Pancreatic Cancer Stem Cells (SN12C, Adherent) (AID 1259358; active means well fitted curve in the direction sought with a large enough effect; an effect the other way counts as inactive or inconclusive;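 further: cell survival measured after 48 h of compound exposure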)
In short: (§3)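 Endpoint: ATP-based luminescence, 48 h drug exposure. Bortezomib at 9.2 uM final as full-kill control; DMSO vehicle as negative control; activity normalized between vehicle and cell-free wells.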

[15] = Identifying Small Molecule Inhibitors of Pancreatic Cancer Stem Cells (SN12C, Spheroid) (AID 1259360; active means well fitted curve in the direction sought with a large enough effect; an effect the other way counts as inactive or inconclusive;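 further: 100% = DMSO-treated cells and 0% = wells without cells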)
In short: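 Spheroids grown 14 days in stem cell media on nonadherent hydrogel before screening; cells attached 4 h, then compound exposure 48 h at 37C, 5% CO2. CellTiter-Glo luminescence normalized to DMSO (no inhibition) and no-cell wells (full inhibition).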

[16] = Identifying Small Molecule Inhibitors of Pancreatic Cancer Stem Cells (A278, Adherent) (AID 1259361; active means well fitted curve in the direction sought with a large enough effect; an effect the other way counts as inactive or inconclusive;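 further: 100% = DMSO-treated cells and 0% = cell-free media-only wells; nearly all actives have a fitted effect of over 35% in size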)
In short: as §3

Row | SMILES | parasite growth, % of DMSO control [1] | parasite growth remaining, % of DMSO control (lower = more inhibition) [2] | parasite growth, % of control (lower = inhibition) [3] | growth, % of control [4] | cell viability, % of control (lower = more cytotoxic) [5] | viability (% of control) [6] | Potency [7] | Potency [8] | outcome [9] | Potency [10] | Potency [11] | Potency [12] | Potency [13] | Potency [14] | outcome [15] | IC50 (viability decrease) [16]
1 | NC(CO)C(=O)NNCc1ccc(O)c(O)c1O (stereo not given) | 84.1% | 125% | 89.1% | 99.5% | 86.9% | 79.5% | 26.4 µM (active) | inactive | inactive |  |  |  |  |  |  | 
2 | CC(C)Cc1ccc(C(C)C(=O)O)cc1 (stereo not given) | 112% [at 9.64 µM] | 99.8% [at 9.64 µM] | 162% [at 9.64 µM] | 94.2% [at 9.64 µM] | 116% [at 23.2 µM] | 113% [at 23.2 µM] | inactive | inactive | inactive | inactive | inactive | inactive |  |  |  | 
3 | COc1ccc2c(c1)c(CC(=O)O)c(C)n2C(=O)c1ccc(Cl)cc1 | 55.7% | 103% |  | 83.6% | 127% | 104% |  |  |  | 14.8 µM (active) |  | inactive | inactive |  |  | 
4 | COc1ccccc1OCCNCC(O)COc1cccc2[nH]c3ccccc3c12 (stereo not given) | 16.5% | 17.9% | 20.7% | 5.04% | 167% | 89.8% | inactive | inactive | inactive |  |  |  |  |  |  | 
5 | CC(C)(C)C(=O)Oc1ccc(S(=O)(=O)Nc2ccccc2C(=O)NCC(=O)O)cc1 | 101% | 92.3% |  | 67.9% | 103% | 96% | inactive | inactive | inactive |  | inactive | inactive |  |  |  | 
6 | Cn1c(=O)c2c(ncn2C)n(C)c1=O | 91.2% | 96.6% | 81.8% | 103% | 150% | 116% | inactive |  | inactive |  |  | inactive |  |  |  | 
7 | CN(C)CCC=C1c2ccccc2C=Cc2ccccc21 | 58.1% | 62.8% | 42.4% | 68.3% | 41.3% | 67.7% | 16.6 µM (active) | inactive | inactive |  | 20.9 µM (active) | 16.6 µM (active) | inactive |  |  | 
8 | CC1COc2c(N3CCN(C)CC3)c(F)cc3c(=O)c(C(=O)O)cn1c23 (stereo not given) | 59.3% | 84.7% | 76.4% | 76.3% | 147% | 42.1% | inactive | inactive | inactive |  |  | inactive |  |  |  | 
9 | CCOC(=O)Nc1ccc(NCc2ccc(F)cc2)nc1N |  |  |  |  | 166% | 96.5% |  | inactive | inactive |  |  |  | inactive |  |  | 
10 | Cc1cnc(C(=O)NCCc2ccc(S(=O)(=O)NC(=O)NC3CCCCC3)cc2)cn1 | 7.98% | 12.7% | 9.38% | 3.73% | 112% | 58.3% |  | inactive | inactive |  |  |  |  |  |  | 
11 | Clc1ccc2nsnc2c1NC1=NCCN1 | 73.6% | 98.6% | 45.7% | 67.7% | 64.1% | 57% | inactive |  | inactive | inactive | inactive | inactive |  |  |  | 
12 | CC(C)NCC(O)c1ccc(O)c(O)c1 (stereo not given) | 10.6% | 91.4% |  | 9.05% | 46.4% | 16% |  | inactive | inactive |  | 5.9 µM (active) | 20.9 µM (active) | inactive |  |  | 
13 | CN1CCC(=C2c3ccccc3CC(=O)c3sccc32)CC1 | 13.6% | 55.5% | 40.5% | 12.6% | 14.3% | 23.6% | 16.6 µM (active) | inactive | inactive |  | 13.2 µM (active) |  | inactive |  |  | 
14 | CC(C)C(=O)Nc1ccc([N+](=O)[O-])c(C(F)(F)F)c1 |  |  |  |  | 58% | 5.71% | 13.2 µM (active) | inactive | inactive |  | 10.5 µM (active) | 13.2 µM (active) |  |  |  | 
15 | CCC1(c2ccccc2)C(=O)NCNC1=O | 109% | 102% | 107% | 91% | 15.1% | 8.03% | 14.8 µM (active) |  | inactive | 9.35 µM (active) | 11.8 µM (active) | 18.7 µM (active) |  |  |  | 
16 | CC(CCc1ccc(O)cc1)NCCc1ccc(O)c(O)c1 (stereo not given) | 52.3% | 64.4% |  | 92.8% | 5% | 9.22% |  |  | inactive |  | 23.5 µM (active) | 23.5 µM (active) |  |  |  | 
17 | Nc1nnc(-c2cccc(Cl)c2Cl)c(N)n1 | 93.8% | 98% |  | 98.1% | 86.5% | 36.7% |  | inactive | inactive |  |  |  |  |  |  | 
18 | Cn1ccc2cc3c(cc21)CCN3C(=O)Nc1cccnc1 | 23.4% | 72.7% |  | 56% | 100% | 69.5% |  | inactive | inactive |  | 23.5 µM (active) |  | inactive | inactive | inactive | inactive
19 | CCCCc1oc2ccccc2c1C(=O)c1cc(I)c(OCCN(CC)CC)c(I)c1 | 6.22% | 6.54% | 19.3% | 8.19% | 84.7% | 8.13% | 8.33 µM (active) |  | inactive |  | 8.33 µM (active) | 9.35 µM (active) | inactive |  |  | 
20 | CN1C(C(=O)Nc2ccccn2)=C(O)c2ccccc2S1(=O)=O | 77.2% | 88.2% | 136% | 90.6% | 61.5% | 8.08% |  | inactive | inactive |  |  |  |  |  |  | 
21 | O=C1Cc2cc(CCN3CCN(c4nsc5ccccc45)CC3)c(Cl)cc2N1 | 14.8% | 21.2% | 20.5% | 9.47% | 199% | 94.5% | 23.5 µM (active) | inactive | inactive |  | 23.5 µM (active) | 23.5 µM (active) | inactive |  |  | 
22 | O=C1c2c(O)ccc(O)c2C(=O)c2c(NCCNCCO)ccc(NCCNCCO)c21 | 0.962% | 1.83% | 5.92% | 0.795% | 6.11% | 2.98% | inactive |  |  |  | 0.0935 µM (active) | 0.059 µM (active) | inactive |  |  | 
